Data as given in PubChem BioAssay (Tox21).
Inconclusive results are not listed. Values without a mark were called inactive. The source made the active and inactive calls. Calls follow the shape of the dose curve; as a rule, active = well fitted activation curve with a large enough effect in the repeat runs; inconclusive = weak or mixed curves; inactive = no such curve, though single readings can be large or run the other way. Positions of bridges follow the written chain, without caps; N, C: chain ends. Non-standard residues stand in square brackets, D forms with d. Residues, ends and D or L forms follow the SMILES beside them. hArg = N=C(N)NCCCC[C@H](N)C(=O)O; Mpa = O=C(O)CCS

Experiment: qHTS assay for small molecules that induce genotoxicity in human embryonic kidney cells expressing luciferase-tagged ATAD5 (AID 651632); also: nearly all actives have a fitted effect of over 15% in size
Conditions: HEK293T ATAD5-luciferase induction, 16 h; series mostly up to 83.3 µM; activation: at the top concentration
Description: U.S. Tox21 Program National Center for Advancing Translational Sciences [NCATS] NIH Chemical Genomics Center [NCGC] U.S. Environmental Protection Agency [EPA] National Institutes of Environmental Health Sciences [NIEHS] National Toxicology Program [NTP] U.S. Food and Drug Administration [FDA] Tox21 Assay Overview: As cancer cells divide rapidly and during every cell division they need to duplicate their genome by DNA replication. The failure to do so results in the cancer cell death. Based on this concept, many chemotherapeutic agents were developed but have limitations such as low efficacy and severe side effects etc. A new cell based assay was developed to find the compounds that effectively block DNA replication either by directly damaging DNA or by inhibiting other cellular mechanisms. Enhanced Level of Genome Instability Gene 1 (ELG1; human ATAD5) protein levels increase in response to various types of DNA damage. Using a luciferase reporter-gene tagged with ATAD5, a cell-based assay [developed by Kyungjae Myung, NHGRI, NIH] was used to measure the induction of ATAD5 in human embryonic kidney cells (HEK293T). So, increase in luciferase activity can be used to identify the compounds that cause genetic stress.
Tox21 Assay Protocol Summary: For genotoxicity screening, 2,000 cells in 5 uL/well were dispensed into white, solid-bottom 1536-well plates using a Multidrop Combi (Thermo Scientific) dispenser. Following transfer of 23 nL compound or DMSO vehicle by a pin tool, the plates were incubated 16 hr at 37C and 5% CO2. 5 ul Amplite (AAT Bioquest, Inc.) was then added to each plate and following 30 min incubation at room temperature, luciferase activity was quantified on a ViewLux CCD-based plate reader.
% is scaled to controls: 0 for no effect and ±100 for the full control effect.

| Structure (SMILES) | activation | outcome |
| --- | --- | --- |
| C/C=C(\C)C(=O)OCCc1ccccc1 | 2.16% | – |
| CCNC(=O)NCc1cccc(Cl)c1 | 2.03% | – |
| O=C(O)[C@H](O)c1ccccc1 | 1.65% | – |
| CCc1occc(=O)c1O | 1.51% | – |
| NC(=O)[C@@H]1CSSCCC(=O)N[C@@H](CCCCN=C(N)N)C(=O)NCC(=O)N[C@@H](CC(=O)O)C(=O)N[C@@H](Cc2c[nH]c3ccccc23)C(=O)N2CCC[C@H]2C(=O)N1 ([Mpa][hArg]GDWPC-NH2; disulfide 1-7) | 2.45% | – |
| C[Si]1(C)O[Si](C)(C)O[Si](C)(C)O[Si](C)(C)O[Si](C)(C)O1 | 1.2% | – |
| CC(C)=CCC/C(C)=C/COC=O | -0.355% | – |
| CC(C)(CO)C(O)C(=O)NCCCO (stereo not given) | 1.33% | – |
| CCCCC1CCC(O)CC1 (stereo not given) | 1.89% | – |
| CC(=O)c1cc(C)oc1C | -1.49% [at 95.3 µM] | – |
| C[C@H]1[C@@H](c2ccccc2)NC(=O)N1C | 1.82% [at 95.3 µM] | – |
| C=CCCCCCCCCC(=O)OCCCC | 2.8% | – |
| N#Cc1cscn1 | -0.444% | – |
| CO[Si](CCCn1c(=O)n(CCC[Si](OC)(OC)OC)c(=O)n(CCC[Si](OC)(OC)OC)c1=O)(OC)OC | -2.13% | – |
| CCn1cc(C(=O)O)c(=O)c2cnc(N3CCCC3)nc21 | 7.07% [at 39.1 µM] | – |
| CC(O)CC(C)O (stereo not given) | 0.302% | – |
| COC(C)(OC)OC | -3.39% | – |
| CCCCSCCCC | 4.3% | – |
| CCCCCCCCCCCCCCCCCCOCCO | -3.14% [at 39.1 µM] | – |
| CCCCCCCCCOC(=O)c1ccccc1C(=O)OCCCCCCCCC | 1.7% | – |

| Structure (SMILES) | activation | outcome |
| --- | --- | --- |
| CC(=O)CC(=O)Nc1ccc(C)cc1C | 3.1% | – |
| CC(C)Cn1cnc2c1c(=O)n(C)c(=O)n2C | 1.3% | – |
| COc1ccc2c(c1)c1c3n2CCN(C)C3=NCC1 | -0.457% | – |
| CCCCCc1cccc(=O)o1 | 1.95% | – |
| CNCCS(=O)(=O)O | -1.83% [at 95.3 µM] | – |
| NCc1ccc(S(N)(=O)=O)cc1 | -2% [at 39.1 µM] | – |
| NCCOCCN | 0.141% | – |
| CCOc1cccc(N)c1 | -0.981% | – |
| CCCCOCC(C)O (stereo not given) | 0.434% [at 95.3 µM] | – |
| CCCCCCC1(C)CCC(=O)O1 (stereo not given) | -3.56% | – |
| O=C(CCCCC(=O)Nc1c(I)cc(I)c(C(=O)O)c1I)Nc1c(I)cc(I)c(C(=O)O)c1I | 4.72% | – |
| CC(=O)OC1CCCCC1C(C)(C)C (stereo not given) | 1.47% | – |
| CO/N=C(/C(=O)N[C@@H]1C(=O)N2C(C(=O)[O-])=C(C[n+]3ccn4ncccc43)CS[C@H]12)c1nsc(N)n1 | – | inactive |
| C/C=C(\C)C(C)=O | 2.66% | – |
| CCCSSCCC | 3.89% | – |
| CC(C)CO | 2.96% [at 95.3 µM] | – |
| CCCC(=O)Nc1ccc(OCC(O)CNC(C)C)c(C(C)=O)c1 (stereo not given) | -0.298% [at 39.1 µM] | – |
| CC(=O)C1C(=O)C=C(C)OC1=O (stereo not given) | -0.967% | – |
| CCCCCCCCCCCCCBr | 5.26% | – |
| CCCC(CC)c1ccccc1 (stereo not given) | 0.993% | – |
